Experimental data reported in PubChem BioAssay (NCATS).
Values joined by “and” are separate entries in the source; they are usually repeats but may differ in a detail not shown here. Identical values can stand only once. Records with an inconclusive call do not appear. Entries that show only a call come without a potency. Active and inactive are the calls of the source. Unless noted, calls follow the shape of the dose curve; as a rule, active = well fitted curve in the direction sought with a large enough effect; inconclusive = small, poorly fitted or top-dose-only effect, or another doubt; inactive = no such curve, though single readings can be large; an effect the other way counts as inactive or inconclusive.

Key:
[1] = target: alpha-glucosidase (Oryza sativa, rice) (UniProt Q653V4); assay: Counterscreen for Glucocerebrosidase Inhibitors: qHTS Assay for Rice alpha-Glucosidase at pH 5.0 (AID 997)
How it was run: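 Rice alpha-glucosidase (4 nM final) with 400 uM 4-methylumbelliferyl-alpha-D-glucopyranoside in citrate buffer pH 5.0, 20 min at room temperature, stopped at pH 10; fluorescence 365/440 nm, compounds 0.7 nM–77 uM, AC50 from Hill fits.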

[2] = qHTS Assay for Lipid Storage Modulators (AID 1519; calls by dose curve); conditions: Drosophila S3 cells, BODIPY lipid droplet/cell ratio, laser cytometry, cells loaded with oleic acid
How it was run: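 Cells seeded at 5,000 per well were treated with compounds over a concentration series and loaded with oleic acid (400 uM, as added). Lipid droplet fluorescence (488 nm excitation, 500-530 nm channel) was read by laser-scanning cytometry and normalized to 20 uM Triacsin C.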

[3] = target: Alpha-galactosidase A (Homo sapiens) (UniProt P06280); assay: Counterscreen for Glucocerebrosidase Inhibitors: qHTS Assay for Human alpha-Galactosidase at pH 4.5 (AID 992)
Alpha-galactosidase A (Homo sapiens), sequence (P06280 whole entry, looked up): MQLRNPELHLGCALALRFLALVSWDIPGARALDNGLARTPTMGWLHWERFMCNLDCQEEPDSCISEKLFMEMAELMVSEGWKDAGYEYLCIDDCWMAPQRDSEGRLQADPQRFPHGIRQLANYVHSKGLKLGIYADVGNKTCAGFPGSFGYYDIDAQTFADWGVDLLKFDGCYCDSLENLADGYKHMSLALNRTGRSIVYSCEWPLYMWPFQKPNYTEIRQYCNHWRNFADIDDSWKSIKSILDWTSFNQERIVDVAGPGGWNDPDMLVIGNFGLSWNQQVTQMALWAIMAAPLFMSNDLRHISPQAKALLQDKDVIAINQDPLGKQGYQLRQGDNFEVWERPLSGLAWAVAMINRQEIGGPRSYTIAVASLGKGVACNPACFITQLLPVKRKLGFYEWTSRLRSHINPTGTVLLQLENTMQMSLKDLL
How it was run: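 Enzyme at 2 nM final was combined with compound (0.7 nM to 77 uM) and 80 uM 4-methylumbelliferyl alpha-D-galactopyranoside in 50 mM citric acid, 0.005% Tween-20, pH 4.5. After 20 min at room temperature, fluorescence was read (Ex 365/Em 440 nm); AC50 came from Hill fits.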

[4] = Cell Viability - LYMP2-023 (AID 975);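 also: cellular ATP measured by luciferase luminescence as viability proxy; nearly all actives have a fitted effect of over 55% in size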
How it was run: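 2500 cells/well, 5 hr 37 C; cpd 24 hr 37 C; CellTiter-Glo, 30 min RT; luminescence. qHTS conc-response, Hill fit -> AC50. Pos ctrl tetraoctylammonium bromide.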

[5] = Cell Viability - LYMP2-025 (AID 976)
How it was run: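 Seed 2500 LYMP2-025 cells/well; 5 hr at 37 C; add compound; 24 hr at 37 C; add CellTiter-Glo; 30 min RT; read luminescence. AC50 from Hill-modelled concentration-response.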

[6] = Cell Viability - LYMP2-002 (AID 977);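 also: compound exposure lasted 24 h at 37 °C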
How it was run: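 Human lymphoblastoid LYMP2-002 cells, 2500 per well, exposed to compounds for 24 h at 37 C in complete medium; viability read as intracellular ATP by CellTiter-Glo luminescence, AC50 from Hill fits.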

[7] = Cell Viability - LYMP2-006 (AID 978); also: nearly all actives have a fitted effect of over 60% in size; also: potency is read from the fitted curve at half-maximal effect
How it was run: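 In this cytotoxicity screen, the human lymphoblastoid line grew in complete medium with test compounds for 24 hr at 37 C. Cellular ATP served as the viability signal.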

[8] = Cell Viability - LYMP2-007 (AID 979);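 also: cells exposed to compound for 24 h before reading; nearly all actives have a fitted effect of over 60% in size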
How it was run: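 Luminescent ATP signal (CellTiter-Glo) serves as the viability read-out after 24 hr compound treatment of lymphoblastoid cells in complete medium at 37 C. Concentration-response data were fitted to the Hill equation to give AC50 values.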

[9] = Cell Viability - LYMP2-008 (AID 980); also: nearly all actives have a fitted effect of over 60% in size
How it was run: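 qHTS, human lymphoblastoid line, 2500 cells/well; 5 hr preincubation, 24 hr compound, 37 C. CellTiter-Glo ATP luminescence. AC50 via Hill equation. Tetraoctylammonium bromide positive control.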

[10] = Cell Viability - LYMP2-010 (AID 981); also: nearly all actives have a fitted effect of over 55% in size; also: potency is read from the fitted curve at half-maximal effect
How it was run: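 Luminescent ATP signal (CellTiter-Glo) served as the viability read-out. Cells of the human lymphoblastoid line were treated with compound over a concentration range for 24 hours at 37 C, and AC50 values came from Hill-equation modeling.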

[11] = Cell Viability - LYMP2-014 (AID 983); also: nearly all actives have a fitted effect of over 50% in size
How it was run: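 Luminescent ATP signal (CellTiter-Glo, 30 min at room temperature) serves as the viability read-out after 24 hr compound exposure at 37 C. Cells were seeded at 2500 per well and settled 5 hr beforehand.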

[12] = Cell Viability - LYMP2-016 (AID 984); also: nearly all actives have a fitted effect of over 55% in size
How it was run: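 Concentration-dependent ATP depletion measured in LYMP2-016 lymphoblastoid cells, 24 h, 37 C; luciferase-based luminescent detection; Hill-equation AC50.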

[13] = Cell Viability - LYMP2-018 (AID 985); also: nearly all actives have a fitted effect of over 50% in size; also: potency is read from the fitted curve at half-maximal effect
How it was run: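 Luminescent ATP signal (CellTiter-Glo, read after 30 min at room temperature) reports viable cells after 24 hr compound treatment at 37 C. Concentration-response data were fitted to the standard Hill equation for AC50.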

[14] = Cell Viability - LYMP2-020 (AID 986); also: nearly all actives have a fitted effect of over 55% in size; also: potency is read from the fitted curve at half-maximal effect
How it was run: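 Luminescent ATP signal (CellTiter-Glo, 30 min at room temperature) is the read-out after 24 h compound treatment of lymphoblastoid cells at 37 C. AC50 values come from Hill-equation fits across concentrations.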

[15] = Cell Viability - LYMP2-022 (AID 987); also: nearly all actives have a fitted effect of over 55% in size; also: potency is read from the fitted curve at half-maximal effect
How it was run: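 qHTS: human lymphoblastoid cells 2500/well; 5 hr 37 C; cpd added; 24 hr 37 C; CellTiter-Glo, 30 min RT; luminescence. AC50 via Hill fit; tetraoctylammonium bromide positive ctrl.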

[16] = Cell Viability - LYMP2-024 (AID 988); also: nearly all actives have a fitted effect of over 60% in size; also: potency is read from the fitted curve at half-maximal effect
How it was run: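 Steps: seed 2500 cells/well, 5 hr 37 C; add compound, 24 hr 37 C; add CellTiter-Glo, 30 min room temperature; read luminescence. AC50 derived by Hill modelling of concentration-dependent ATP loss.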

[17] = Cell Viability - LYMP2-026 (AID 989); also: nearly all actives have a fitted effect of over 50% in size
How it was run: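 Luminescent ATP signal (CellTiter-Glo, 30 min room temperature) measures viable lymphoblastoid cells after 24 hr compound treatment at 37 C. Decreased ATP reflects acute toxicity; AC50 values come from Hill-equation modeling.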

[18] = Cell Viability - LYMP1-002 - Assay at 24 hr (AID 993)
How it was run: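 Cells plated 2500/well, 5 hr 37 C; compounds added, 24 hr 37 C; CellTiter-Glo added, 30 min RT; luminescence read. Tetraoctylammonium bromide positive control. Hill-equation AC50.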

[19] = Cell Viability - LYMP1-002 - Assay at 40 hr (AID 994); also: nearly all actives have a fitted effect of over 60% in size; also: potency is read from the fitted curve at half-maximal effect
How it was run: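 Luminescent ATP signal served as the viability readout, with decreases taken as toxicity. Cells were treated with compounds across a concentration range for 40 hours at 37 C, and AC50 values came from standard Hill modeling.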

[20] = measured here: cell count channel max response
[21] = measured here: lipid channel max response

O=C1NCN(c2ccccc2)C12CCN(CCCC(c1ccc(F)cc1)c1ccc(F)cc1)CC2
outcome [1]: inactive | activity change, negative = inhibition ([2]; at 25.7 µM (top of the series)): -8.24% (inactive) | max response [2, 20]: -19.4% | max response [2, 21]: -26.6%

CSc1ccc(C(=O)c2[nH]c(=O)[nH]c2C)cc1
outcome [3]: inactive | outcome [1]: inactive

CCCN(CCC)CCc1cccc2c1CC(=O)N2
outcome [3]: inactive | outcome [1]: inactive | activity change, negative = inhibition ([2]; at 57.5 µM (top of the series)): 5.49% (inactive) | max response [2, 20]: 9.72% | max response [2, 21]: 11.6%

O=C(CCCN1CCC(O)(c2cccc(C(F)(F)F)c2)CC1)c1ccc(F)cc1
outcome [3]: inactive | outcome [1]: inactive

CN(C)CCCN1c2ccccc2Sc2ccc(C(F)(F)F)cc21
outcome [3]: inactive | outcome [1]: inactive

CNCCCN1c2ccccc2CCc2ccccc21
outcome [3]: inactive | outcome [1]: inactive

Cc1ccc(=O)n(-c2ccccc2)c1
outcome [3]: inactive | outcome [1]: inactive | activity change, negative = inhibition ([2]; at 57.5 µM (top of the series)): 1.81% (inactive) | max response [2, 20]: 6.64% | max response [2, 21]: 9.28%

C(=C\c1ccccc1)/CN1CCN(C(c2ccccc2)c2ccccc2)CC1
outcome [3]: inactive | outcome [1]: inactive

C[n+]1cc2c3c(ccc2c2ccc4cc5c(cc4c21)OCO5)OCO3
outcome [3]: inactive | outcome [1]: inactive

CCCCOCCOCCOCc1cc2c(cc1CCC)OCO2
outcome [4]: inactive | outcome [5]: inactive | Potency [6]: inactive | Potency [7]: inactive | outcome [8]: inactive | outcome [9]: inactive | Potency [10]: inactive | outcome [11]: inactive | outcome [12]: inactive | Potency [13]: inactive | Potency [14]: inactive | Potency [15]: inactive | Potency [16]: inactive | outcome [17]: inactive | outcome [18]: inactive | Potency [19]: inactive

NC(=Nc1ccccc1)Nc1ccccc1
outcome [4]: inactive | outcome [5]: inactive | Potency [6]: inactive | Potency [7]: inactive | outcome [8]: inactive | outcome [9]: inactive | Potency [10]: inactive | outcome [11]: inactive | outcome [12]: inactive | Potency [13]: inactive | Potency [14]: inactive | Potency [15]: inactive | Potency [16]: inactive | outcome [17]: inactive | outcome [18]: inactive | Potency [19]: inactive

CCO/C([O-])=N/c1c[n+](N2CCOCC2)no1
outcome [3]: inactive | outcome [1]: inactive

CCc1cccc(N(C)C(N)=Nc2cccc3ccccc23)c1
outcome [3]: inactive | outcome [1]: inactive

CCC(=O)c1ccc2c(c1)N(CCCN(C)C)c1ccccc1S2
outcome [3]: inactive | outcome [1]: inactive

CCN1CCc2nc(N)oc2CC1
outcome [3]: inactive | outcome [1]: inactive

CCNC(=O)N1CCN(CCCC(c2ccc(F)cc2)c2ccc(F)cc2)CC1
outcome [3]: inactive | outcome [1]: inactive | activity change, negative = inhibition ([2]; at 57.5 µM (top of the series)): -0.161% (inactive) | max response [2, 20]: -45.7% | max response [2, 21]: -48.7%

c1cc(CN2CCCCC2)cc(OCCCNc2nc3ccccc3s2)c1
outcome [3]: inactive | outcome [1]: inactive | activity change, negative = inhibition ([2]; at 57.5 µM (top of the series)): -4.93% (inactive) | max response [2, 20]: 18.9% | max response [2, 21]: 13%

NCCCNCCSP(=O)(O)O
outcome [3]: inactive | outcome [1]: inactive | activity change, negative = inhibition ([2]; at 57.5 µM (top of the series)): 2.83% (inactive) | max response [2, 20]: 11.3% | max response [2, 21]: 15.5%

CN(C)C(=O)Oc1ccc[n+](C)c1
outcome [3]: inactive | outcome [1]: inactive

COCC(=O)O[C@]1(CCN(C)CCCc2nc3ccccc3[nH]2)CCc2cc(F)ccc2[C@@H]1C(C)C
outcome [3]: inactive | outcome [1]: inactive | activity change, negative = inhibition ([2]; at 57.5 µM (top of the series)): -12.5% (inactive) | max response [2, 20]: -3.1% | max response [2, 21]: -16.1%

Brc1c(NC2=NCCN2)ccc2nccnc12
outcome [3]: inactive | outcome [1]: inactive

C[N+](C)(C)CCCCCCCCCC[N+](C)(C)C
outcome [3]: inactive | outcome [1]: inactive | activity change, negative = inhibition ([2]; at 25.7 µM (top of the series)): -3.64% (inactive) | max response [2, 20]: -13.2% | max response [2, 21]: -14.8%

C[N+](C)(C)CCOC(=O)CCC(=O)OCC[N+](C)(C)C
outcome [3]: inactive | outcome [1]: inactive

CN(C)C(=O)Oc1cccc([N+](C)(C)C)c1
outcome [3]: inactive | outcome [1]: inactive

OCCN1CCN(CCCN2c3ccccc3C=Cc3ccccc32)CC1
outcome [3]: inactive | outcome [1]: inactive | activity change, negative = inhibition ([2]; at 57.5 µM (top of the series)): -1.21% (inactive) | max response [2, 20]: 45.9% | max response [2, 21]: 45.9%

Nc1ncn([C@@H]2O[C@H](CO)[C@@H](O)[C@H]2O)c(=O)n1
Potency [7]: 15.8 µM (active) | Potency [10]: 15.8 µM (active) | Potency [13]: 7.94 µM (active) | Potency [14]: 10 µM (active) | Potency [15]: 15.8 µM (active) | Potency [16]: 15.8 µM (active) | outcome [3]: inactive | Potency [19]: 15.8 µM (active) | outcome [1]: inactive

C[C@]12CCC(=O)C=C1CC[C@@H]1[C@@H]2CC[C@@]2(C)[C@H]1CC[C@]2(O)C(=O)CO
outcome [3]: inactive | outcome [1]: inactive | activity change, negative = inhibition ([2]; at 57.5 µM (top of the series)): -0.711% (inactive) | max response [2, 20]: 15.6% | max response [2, 21]: 12.1%

CC(=O)Oc1cc(C(C)C)c(OCCN(C)C)cc1C
outcome [3]: inactive | outcome [1]: inactive

Cc1nc2c([nH]1)c(=O)n(C)c(=O)n2Cc1ccco1
outcome [3]: inactive | outcome [1]: inactive

CCN(CC)CCNC(=O)c1ccc(NC(C)=O)cc1
outcome [3]: inactive | outcome [1]: inactive | activity change, negative = inhibition ([2]; at 57.5 µM (top of the series)): 5.92% (inactive) and 1.04% (inactive) | max response [2, 20]: -2.69% and -11.3% | max response [2, 21]: 6.2% and -12.1%

O=C1CC2(CCCC2)CC(=O)N1CCCCN1CCN(c2ncccn2)CC1
outcome [3]: inactive | outcome [1]: inactive

C[C@H](CS)C(=O)N1CCC[C@H]1C(=O)O
outcome [3]: inactive | outcome [1]: inactive

CN1CCN(CC(=O)N2c3ccccc3C(=O)Nc3cccnc32)CC1
outcome [3]: inactive | outcome [1]: inactive | activity change, negative = inhibition ([2]; at 25.7 µM (top of the series)): 1.33% (inactive) | activity change, negative = inhibition ([2]; at 57.5 µM (top of the series)): 2.91% (inactive) and 6.38% (inactive) and 1.02% (inactive)

CCCOc1ccccc1-c1nc2n[nH]nc2c(=O)[nH]1
outcome [3]: inactive | outcome [1]: inactive

CC(C)[N+](C)(CCOC(=O)C1c2ccccc2Oc2ccccc21)C(C)C
outcome [3]: inactive | outcome [1]: inactive | activity change, negative = inhibition ([2]; at 25.7 µM (top of the series)): 0.9% (inactive) | max response [2, 20]: -9.66% | max response [2, 21]: -8.2%

C[C@]12C=CC(=O)C=C1CC[C@H]1[C@@H]3C[C@@H](O)[C@](O)(C(=O)CO)[C@@]3(C)C[C@H](O)[C@@]12F
outcome [1]: inactive

CN(C)CC/C=C1\c2ccccc2COc2ccccc21
outcome [3]: inactive | outcome [1]: inactive

C[C@]12CCC(=O)C=C1CC[C@@H]1[C@@H]2C(=O)C[C@@]2(C)[C@H]1CC[C@]2(O)C(=O)CO
outcome [3]: inactive | outcome [1]: inactive
